The nature of experiment [1]: ATG_M_61_CIS: Attagene CIS-FACTORIAL HepG2 Assay for M61 Transcription Factor (Internal Marker) (AID 2282937). Particulars: HepG2 Attagene CIS-FACTORIAL M61 internal marker reporter; actives raise or lower the signal. The essentials:
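Human liver HepG2, transient MRTU transfection (cis promoter elements), 24 h compound. Total RNA → oligo(dT) RT → PCR → FAM label → HpaI → CE. Internal background marker; bidirectional fitting, DMSO = baseline.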

Experiment [2] in a line: ATG_M_19_CIS: Attagene CIS-FACTORIAL HepG2 Assay for M19 Transcription Factor (Internal Marker) (AID 2282939). The note with it: HepG2 Attagene CIS-FACTORIAL M19 internal marker reporter; actives raise or lower the signal. The essentials: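 Readout: fluorescent reporter-transcript fragments by capillary electrophoresis after RT-PCR. Human HepG2 liver cells carried transfected MRTU constructs reporting endogenous transcription-factor activity; exposure 24 h. Gain or loss of signal fitted relative to DMSO.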

Experiment [3] in a line: ATG_ERE_CIS: Attagene CIS-FACTORIAL HepG2 Assay for Estrogen Response Element (ERE) (AID 2282940). The note with it: HepG2 ERE cis-reporter, Attagene RNA transcript; actives raise or lower the signal. The essentials:
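Readout: reporter mRNA induction by RT-PCR, FAM-labelled primer extension, HpaI digestion and capillary electrophoresis, 24 h after dosing transfected HepG2 cells. Endogenous transcription factors act on cis-element-regulated reporters. Gain or loss fitted against DMSO.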

Experiment [4] in a line: ATG_Ets_CIS: Attagene CIS-FACTORIAL HepG2 Assay for human Erythroblast Transformation Specific (ETS) (AID 2282941). Particulars: HepG2 ETS cis-reporter transcription; AC50: actives raise or lower the signal unless noted; outcome: actives raise or lower the signal unless noted. The essentials: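 After transient cis-reporter transfection, HepG2 cells receive test chemical for 24 h. Reporter mRNA levels, measured by RT-PCR and capillary electrophoresis fluorescence, are analysed bidirectionally relative to the DMSO baseline.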

The target in experiment [5] is Hepatocyte nuclear factor 3-beta (Homo sapiens) (UniProt Q9Y261). The experiment in a line: ATG_FoxA2_CIS: Attagene CIS-FACTORIAL HepG2 Assay for human Forkhead box A2 (FOXA2) (AID 2282942). The note with it: HepG2 cis-reporter transcription factor activity, 24 h; actives raise or lower the signal. The essentials: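 Transient MRTU transfection of HepG2 liver cells; 24 h treatment; total RNA → oligo(dT) RT → PCR → FAM primer extension → HpaI cut → CE. Bidirectional fit vs DMSO.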

The nature of experiment [6]: ATG_FoxO_CIS: Attagene CIS-FACTORIAL HepG2 Assay for human Forkhead box O (FoxO) (AID 2282943). The note with it: HepG2 Attagene cis-reporter, FoxO element, mRNA; actives raise or lower the signal. The essentials:
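Read-out: fluorescence of 6-FAM-labelled reporter cDNA fragments resolved by capillary electrophoresis. Transiently transfected HepG2 cells were dosed for 24 h; activity fitted in both directions relative to DMSO controls.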

A short description of experiment [7]: ATG_GATA_CIS: Attagene CIS-FACTORIAL HepG2 Assay for human GATA Binding Protein (AID 2282944). Particulars: HepG2 GATA cis-element reporter, Attagene multiplex mRNA; actives raise or lower the signal. The essentials:
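Read-out: fluorescent reporter mRNA fragments resolved by capillary electrophoresis after RT-PCR. Human liver HepG2 cells carried transiently transfected cis-regulated reporter constructs; chemicals incubated 24 h; gain or loss of signal fitted relative to DMSO.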

Experiment [8] can be described thus: ATG_GLI_CIS: Attagene CIS-FACTORIAL HepG2 Assay for human Zinc Finger Protein GLI1 (AID 2282945). The note with it: HepG2, Attagene cis-factorial reporter mRNA, GLI element; actives raise or lower the signal. The essentials: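 Transiently transfected HepG2 cells report endogenous transcription factor activity via cis-element-driven reporter units. After 24 h compound exposure, reporter mRNA was measured by RT-PCR with capillary electrophoresis; bidirectional fitting against DMSO baseline.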

In experiment [9] the target is Bile acid receptor (Homo sapiens) (UniProt Q96RI1). The experiment in a line: ATG_IR1_CIS: Attagene CIS-FACTORIAL HepG2 Assay for human Nuclear Receptor Subfamily 1 Group H Member 4 (NR1H4), IR1 submotif (AID 2282946). Particulars: IR1 reporter transcription, actives raise or lower the signal. The essentials:
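HepG2 cells transiently transfected with multiple cis-promoter-driven reporter units to measure endogenous transcription factor activity; 24 h exposure. Reporter mRNA read by RT-PCR, FAM labelling, HpaI digestion and capillary electrophoresis. Bidirectional fit versus DMSO.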

Each structure is given as a SMILES string. Several values for one entry are separate records, joined by “and”; a condition that tells them apart may be missing. Equal entries are not always repeated. Activity calls are given as the source filed them. Rule for the calls: active = hit-call score of the fitted dose curve at least 0.9, where 1 is the maximum; inactive = score below 0.9.

The AC50 is the concentration giving half of the maximal activity seen.

Sequence of Bile acid receptor (Homo sapiens) (Q96RI1 whole entry, looked up): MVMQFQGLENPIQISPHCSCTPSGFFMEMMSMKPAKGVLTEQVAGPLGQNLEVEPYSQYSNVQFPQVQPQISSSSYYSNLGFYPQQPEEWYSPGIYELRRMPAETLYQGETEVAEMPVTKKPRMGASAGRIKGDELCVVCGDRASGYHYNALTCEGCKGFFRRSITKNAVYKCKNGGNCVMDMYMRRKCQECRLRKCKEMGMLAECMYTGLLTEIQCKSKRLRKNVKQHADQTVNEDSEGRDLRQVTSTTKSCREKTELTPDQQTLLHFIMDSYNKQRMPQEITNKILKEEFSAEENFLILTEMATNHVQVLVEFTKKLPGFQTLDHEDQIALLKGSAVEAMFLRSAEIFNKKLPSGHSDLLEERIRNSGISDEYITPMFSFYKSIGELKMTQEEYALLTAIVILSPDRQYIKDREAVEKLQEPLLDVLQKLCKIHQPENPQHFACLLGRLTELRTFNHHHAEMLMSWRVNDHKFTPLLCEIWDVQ
Sequence of Hepatocyte nuclear factor 3-beta (Homo sapiens) (Q9Y261 whole entry, looked up): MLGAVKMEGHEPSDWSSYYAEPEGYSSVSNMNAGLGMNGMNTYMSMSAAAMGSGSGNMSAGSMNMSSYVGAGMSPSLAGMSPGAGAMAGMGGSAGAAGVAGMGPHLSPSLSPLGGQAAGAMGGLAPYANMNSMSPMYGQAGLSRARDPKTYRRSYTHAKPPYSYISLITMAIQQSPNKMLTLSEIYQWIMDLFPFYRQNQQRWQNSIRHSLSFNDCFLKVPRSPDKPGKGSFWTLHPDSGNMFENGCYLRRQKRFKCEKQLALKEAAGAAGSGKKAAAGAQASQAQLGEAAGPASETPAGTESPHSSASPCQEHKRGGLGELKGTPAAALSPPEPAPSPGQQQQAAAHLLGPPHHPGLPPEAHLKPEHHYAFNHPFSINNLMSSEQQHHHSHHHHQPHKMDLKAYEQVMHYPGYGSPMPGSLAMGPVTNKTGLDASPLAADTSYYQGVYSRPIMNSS

With `C=CC(=O)OCCN(CC)CC`, the result in experiment [1], in experiment [2], in experiment [3], in [4], in experiment [5] and in experiment [6] was inactive. Also, the result in experiment [7], in experiment [8] and in experiment [9] was inactive.

For the molecule `C=CC(=O)OCCC(F)(F)C(F)(F)C(F)(F)C(F)(F)C(F)(F)C(F)(F)C(F)(F)C(F)(F)F`, the molecule was called inactive in experiment [1], in [4], in [5], in [7], in experiment [8] and in experiment [9]. Besides, the AC50 in experiment [3] was 22.6 µM (active).

Consider `COCN(COC)c1nc(N(COC)COC)nc(N(COC)COC)n1`, for which the call in experiment [1], in [2], in experiment [4], in experiment [5], in experiment [6] and in [7] was inactive. Besides, the molecule was called inactive in experiment [8] and in [9]. The AC50 in experiment [3] was 23.7 µM (active).

In the case of `CCCCCCCCCCCC(=O)O`, the call in experiment [1], in experiment [2], in experiment [4], in [5], in experiment [6] and in experiment [7] was inactive. Further, the molecule was classed as inactive in [8].

Consider `CC1CCC(CO)CC1` (centres undefined), for which the outcome in experiment [1], in experiment [4], in experiment [6], in experiment [7] and in experiment [8] was inactive. In addition, the AC50 in experiment [3] was 20 µM (active) and 27.1 µM (active).

For the molecule `O=C(NCc1ncc(C(F)(F)F)cc1Cl)c1c(Cl)cccc1Cl`, the call in experiment [1], in experiment [3], in experiment [4], in [7], in experiment [8] and in [9] was inactive.

With `O=S(=O)(O)C(F)(F)C(F)(F)C(F)(F)C(F)(F)C(F)(F)C(F)(F)C(F)(F)C(F)(F)C(F)(F)C(F)(F)F`, the molecule was classed as inactive in experiment [1], in experiment [2], in experiment [3], in experiment [4], in experiment [5] and in experiment [6]. Further, the outcome in experiment [7], in experiment [8] and in experiment [9] was inactive.

`O=C1OC(=O)c2cc(-c3ccc4c(c3)C(=O)OC4=O)ccc21`: the molecule was classed as inactive in experiment [1], in experiment [2], in experiment [3], in [5], in experiment [6] and in experiment [7]. Besides, the outcome in experiment [8] and in experiment [9] was inactive.

In the case of `CCC(=O)O`, the molecule was called inactive in experiment [1], in [2], in experiment [3], in experiment [4], in experiment [5] and in experiment [6]. The result in experiment [7] and in [8] was inactive.

Regarding `CCN(CCC#N)c1ccccc1`, the result in experiment [1], in experiment [2], in experiment [3], in experiment [4], in experiment [5] and in experiment [7] was inactive. In addition, the molecule was called inactive in [8] and in experiment [9].

On to `O=C1c2ccc(O)c(O)c2C(=O)c2c(O)ccc(O)c21`, for which the result in experiment [1], in experiment [2], in experiment [5], in experiment [6], in [7] and in experiment [8] was inactive. Moreover, in [9], the result was inactive. Moreover, in experiment [3], the AC50 was 13.6 µM (active).

On to `c1cc2cccc3c4cccc5cccc(c(c1)c23)c54`, for which the molecule was called inactive in [1], in experiment [2], in experiment [3], in experiment [4], in experiment [6] and in experiment [7]. Moreover, the outcome in experiment [8] and in experiment [9] was inactive.

`O=C(CC(=O)C(F)(F)C(F)(F)C(F)(F)F)c1cccs1`: the result in [1], in [3], in experiment [5], in experiment [7], in experiment [8] and in experiment [9] was inactive.

With `O=c1cc(-c2ccccc2)oc2ccc3ccccc3c12`, the outcome in experiment [1], in [2], in experiment [4], in experiment [5], in experiment [6] and in experiment [7] was inactive. The result in [8] was inactive. In addition, the AC50 in experiment [3] is 1.19 µM (active) and 521 nM (active).

Regarding `Cc1cc(C(=C2C=CC(=Nc3ccc(S(=O)(=O)O)cc3)C=C2)c2ccc(Nc3ccc(S(=O)(=O)O)cc3)cc2)cc(S(=O)(=O)O)c1N`, the result in experiment [1], in [2], in [3], in [5], in experiment [6] and in experiment [7] was inactive. Moreover, the outcome in experiment [8] and in [9] was inactive.

For `C=CC(C)(CCC=C(C)C)OC(C)=O` (centres undefined), the outcome in experiment [1], in experiment [3], in experiment [4], in experiment [5], in experiment [6] and in experiment [7] was inactive. Further, the outcome in [8] and in [9] was inactive.

For the molecule `FC(F)=C(F)C(F)(F)C(F)(F)C(F)(F)C(F)F`, the call in experiment [1], in experiment [3], in experiment [4], in [5], in experiment [6] and in experiment [7] was inactive. For the same molecule, the molecule was classed as inactive in experiment [8] and in experiment [9].

Turning to `O=C(Nc1ccc(Cl)c(Cl)c1)c1cc(Cl)cc(Cl)c1O`, the result in [1], in experiment [3], in experiment [4], in experiment [6] and in experiment [7] was inactive. The AC50 in [5] was 0.502 µM (active); in experiment [8], 50.6 µM (active); in experiment [9], 52.4 µM (active).

These data come from PubChem BioAssay (EPA / NIEHS).
